PubChem BioAssay AID588335 (The Scripps Research Institute Molecular Screening Center, 2011)
The whole screen tested about 360,000 compounds, of which about 4,500 (1.2%) were called active. No stated cut-off is given here; in the data, active means inhibition above about 30%; inactive means the rest. Many of the other results were omitted from the sample, so actives are more common in it than they were.

Assay: inhibition of GDH and TPI enzymes – biochemical, absorbance, full deck, artefact control for M. tuberculosis FBA inhibitor project, primary screen (AID 588335);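 further: 0% = DMSO wells and 100% = wells lacking the enzyme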
Conditions: GDH-TPI coupled enzyme counterscreen, NADH absorbance; at 4.8 µM; hits give high values
For `Cc1cc(C(=O)N2CCCC2(C)C(=O)O)c(C)o1` (stereo not drawn), the inhibition was -1.83% (inactive). In the case of `CN(C(=O)CSc1nc(C2CC2)nc2ccccc12)c1nc(-c2ccccc2)cs1`, the inhibition is reported as 8.44% (inactive). For `COCCCNC(=S)N(Cc1ccccc1)Cc1ccc(F)cc1`, the inhibition was -5.1% (inactive). With `Cc1noc(COc2ccccc2OCc2onc(C)c2Cl)c1Cl` the inhibition was -5.03% (inactive). In the case of `OC(c1nnc(-c2ccccc2)o1)c1cccs1` (stereo not drawn), the inhibition is reported as -12.3% (inactive). With `Cc1cc(C)nc(NS(=O)(=O)c2ccc(N/C=C\C(=O)c3cccs3)cc2)n1` the inhibition was 10.6% (inactive). In the case of `CC(C)OCCCNC(=O)CNC(=O)c1cccs1`, the inhibition is reported as 3.27% (inactive). With `CC(C)(C)n1nnnc1C(c1ccccc1F)N1CCN(C(=O)c2ccco2)CC1` (stereo not drawn) the inhibition was -4.67% (inactive). With `O=C(CN1CCCCCC1)Nc1c(Cl)cc(Cl)cc1Cl` the inhibition was 3.42% (inactive). With `CC1(Oc2ccc(Cl)cc2)CCN(Cc2csc3ccccc23)C1` (stereo not drawn) the inhibition was -8.04% (inactive). In the case of `Cc1cccc(N2O[C@H]3C=CC2CCCC3)n1`, the inhibition is reported as -10.9% (inactive). With `Cc1cc(C=O)c(C)n1-c1ccc(NC2CCCCC2)c([N+](=O)[O-])c1` the inhibition was 0.62% (inactive). In the case of `CCCCc1cc(=O)oc2cc(C)cc(OCc3nn[nH]n3)c12`, the inhibition is reported as 22% (inactive). For `COc1ccc(CC(=O)Nc2cc(S(=O)(=O)N3CCCCC3)ccc2N2CCN(C)CC2)cc1`, the inhibition was -4.44% (inactive). In the case of `CCCCN(CCCC)CCCNC(=O)CN1C(=O)COc2ccc(S(=O)(=O)N3CCC(C)CC3)cc21`, the inhibition is reported as 5.17% (inactive). With `COC(=O)c1c(-c2ccsc2)oc2ccc(-c3cc(OC)c(OC)c(OC)c3)cc12` the inhibition was 10.3% (inactive). With `O=C1NC(c2ccccc2)CCC1(Cl)Cl` (stereo not drawn) the inhibition was 3.97% (inactive). For `O=C(NC1CC1)C1=C[C@H](c2coc3ccccc3c2=O)C[C@H](OCCCCO)O1`, the inhibition was 1.68% (inactive). With `CCCNC(=O)N1CCC(c2ccc3c(c2)OCO3)CC1` the inhibition was -5.17% (inactive). With `CCOC(=O)c1cc2cc(C)ccc2[nH]1` the inhibition was 8.07% (inactive). With `COc1ccc2c(c1)c(C(=O)N/N=C/c1cccs1)c(C)n2C` the inhibition was 38.7% (active). With `O=C(COC(=O)CCC(=O)c1cccs1)NCc1ccco1` the inhibition was 5.96% (inactive). With `Cc1ccc(C(=O)NNC(=O)c2cc3cc4ccccc4nc3s2)cc1` the inhibition was 10.2% (inactive). With `Cc1ccc(/C=N/NC(=O)COc2ccccc2-c2ccccc2)cc1` the inhibition was 5.68% (inactive). For `OC(c1ccccc1)c1nc(/C=C/c2ccc(C(F)(F)F)cc2)cs1` (stereo not drawn), the inhibition was 7.08% (inactive). In the case of `COc1ccc(CCC(=O)Nc2ccc(Cl)c(S(=O)(=O)N3CCOCC3)c2)cc1OC`, the inhibition is reported as 5.73% (inactive). For `COc1ccc2nc(C)cc(Nc3cccc(C(=O)O)c3)c2c1`, the inhibition was 32.2% (active). For `COc1ccc2nc(NC(=O)c3ccc(Br)s3)sc2c1`, the inhibition was 32.7% (active). With `COC(=O)c1ccc(COc2ccc(/C=C/C(=O)c3ccc(OC)c(CSCC(=O)O)c3)cc2OC)cc1` the inhibition was 7.37% (inactive). For `Cc1cc(/C=C2/SC(=O)N(CC(=O)N3CCCC3)C2=O)ccc1N1CCOCC1`, the inhibition was 1.85% (inactive). With `Cc1nnc(SCc2cccc(Cl)c2)n(N)c1=O` the inhibition was -5.68% (inactive). With `CCc1ccc2c(c1)cc(CN(C(=S)Nc1ccccc1Cl)C1CC1)c1nnnn12` the inhibition was 3.4% (inactive). With `CC(C)=N/N=C1/NC(=O)C(Cc2ccccc2)S1` (stereo not drawn) the inhibition was 1.52% (inactive). In the case of `COc1ccccc1-c1cnn2c(N3CCOCC3)cc(C)nc12`, the inhibition is reported as 8.82% (inactive). In the case of `CCNC(=S)N(CCN(CC)CC)Cc1cc2cc3c(cc2[nH]c1=O)OCCO3`, the inhibition is reported as 27.9% (inactive). In the case of `Nc1ccccc1-c1nc2ccncc2[nH]1`, the inhibition is reported as 17.8% (inactive). In the case of `COc1ccc(C2=NS(=O)(=O)N(C)C(C(=O)N(C)Cc3ccccc3)=C2)cc1`, the inhibition is reported as 34% (active). For `CN(CCC1CCOCC1)Cc1cn[nH]c1-c1ccc(-c2ccccc2)cc1`, the inhibition was 13% (inactive). In the case of `O=C(O)c1ccc(NN=CC2=C(N3CCOCC3)/C(=C/c3ccccc3)CC2)cc1`, the inhibition is reported as 22.9% (inactive). With `O=C(COC(=O)c1ccc(O)cc1O)c1ccc2c(c1)OCCO2` the inhibition was -0.63% (inactive). For `O=C(CSc1ccccn1)Nc1nc2c(ccc3ccccc32)s1`, the inhibition was 13.6% (inactive). For `Cc1cc(=O)oc2c3c(cc(OCC(=O)NCC(O)c4ccccc4)c12)OC(C)(C)CC3` (stereo not drawn), the inhibition was 15.3% (inactive). In the case of `CCOc1ccc2[nH]c(C(=O)N/N=C/c3cccc(OC)c3OC)cc2c1`, the inhibition is reported as 42.1% (active). For `CCOc1cc(/C=N/NC(=O)c2ccncc2)cc(Br)c1O`, the inhibition was 0% (inactive). In the case of `N#CCC(=O)N/N=C/c1ccc(SCC(=O)Nc2ccccc2)o1`, the inhibition is reported as 15.4% (inactive). In the case of `O=c1[nH]c(=S)n(C2CC2)c(O)c1/C=N/N1CCOCC1`, the inhibition is reported as 16.2% (inactive). In the case of `COc1ccc(CCNS(=O)(=O)c2cc3c(cc2C)NC(=O)CO3)cc1OC`, the inhibition is reported as -4.31% (inactive). For `CSc1nc2ccccc2cc1/C=C(\C#N)c1ccc(Cl)cc1Cl`, the inhibition was 12.3% (inactive). With `CN(C)c1ccc(Nc2c3c4c(cccc4n(C)c2=O)C(=O)c2ccccc2-3)cc1` the inhibition was 5.68% (inactive). With `CCC1S/C(=N/N=C/c2ccco2)NC1=O` (stereo not drawn) the inhibition was 48.7% (active). For `Cc1ccccc1-n1c(C)cc(/C=C2\NC(=O)NC2=O)c1C`, the inhibition was 32.7% (active). For `O=C1C2C3C=CC(C4CC34)C2C(=O)N1/N=C/c1ccc(-c2ccccc2[N+](=O)[O-])o1` (stereo not drawn), the inhibition was 50.6% (active). For `CSc1ccccc1NC(=O)CN(C)CC(=O)Nc1cccc(Br)c1`, the inhibition was -2.5% (inactive). For `Cc1[nH]c2ccccc2c1/C=C(/C#N)C(=O)NC(C)C`, the inhibition was 6.92% (inactive). In the case of `O=C(CCc1ccc(S(=O)(=O)N2CCOCC2)cc1)OCC(=O)c1ccc(Br)cc1`, the inhibition is reported as -6.33% (inactive). In the case of `CCCCNC(=O)CSc1nc2n[nH]c(C)c2c(=N)n1-c1cccc(Cl)c1C`, the inhibition is reported as 33.5% (active). For `COc1ccc(NC(=O)CCCOc2ccc(C(C)=O)cc2)cc1S(=O)(=O)N1CCCCC1`, the inhibition was 7.56% (inactive). For `CCOC(=O)c1ccn(-c2nc(-c3ccco3)cc(C(F)(F)F)n2)n1`, the inhibition was 35.1% (active). For `COc1cc(/C=C(\C#N)c2nc3ccccc3[nH]2)ccc1O`, the inhibition was 31.3% (active). For `CC1CCC2(CC1)NC(=O)N(Cc1nnc(-c3cccs3)o1)C2=O` (stereo not drawn), the inhibition was -10.1% (inactive). In the case of `CCCN(CC(=O)Nc1ccccc1C)C(=O)c1ccc2[nH]c3c(c2c1)CC(C)CC3` (stereo not drawn), the inhibition is reported as 18.2% (inactive). With `COc1ccc(C(=O)COC(=O)c2nn(C)c(=O)c3ccccc23)c(OC)c1` the inhibition was -0.9% (inactive). In the case of `O=C(NCCCN1CCCCC1)C1CCCN(c2ncnc3c2nc2n3CCCCC2)C1` (stereo not drawn), the inhibition is reported as -16.5% (inactive). With `Cn1c(SCC(=O)Nc2ccc(N3CCOCC3)cc2)nnc1C(F)(F)F` the inhibition was 2.16% (inactive). For `Cc1cc2c(cc1C)NC(c1ccccn1)C1=C(CC(C)(C)CC1=O)N2` (stereo not drawn), the inhibition was 29.6% (inactive). In the case of `CC1CCCCC1NC(=O)COC(=O)Cc1ccc(Cl)cc1` (stereo not drawn), the inhibition is reported as 3.03% (inactive). For `O=C(CNC(=O)c1ccccc1)NCC(=O)OCc1ccc(Cl)cc1`, the inhibition was 4.85% (inactive). In the case of `COc1ccc2c(c1)C(=O)CC(c1ccccc1)O2` (stereo not drawn), the inhibition is reported as 0.86% (inactive). With `COc1ccc(SC[C@H](Cc2ccccc2)N2CCN(CCc3ccccc3)CCC2=O)cc1` the inhibition was 3.36% (inactive). In the case of `COc1ccc(Br)cc1CN(C)CC(=O)Nc1cc(Cl)cc(Cl)c1`, the inhibition is reported as -4.49% (inactive). For `Cc1ccccc1N1CC(c2nc3ccccc3[nH]2)CC1=O` (stereo not drawn), the inhibition was 2.42% (inactive). For `Cc1cc(=O)oc(C)c1C(=O)NCCN(C)Cc1ccccc1`, the inhibition was 45.1% (active). With `COc1ccc(OC)c(/C=N/NC(=O)c2ccc[n+](CC(=O)c3ccccc3)c2)c1` the inhibition was 11.2% (inactive). With `O=C1N=C(N2CCOCC2)CS1` the inhibition was -6.56% (inactive). For `O=C(CSc1nc(-c2ccco2)cc(C(F)(F)F)n1)N1CCc2ccccc2C1`, the inhibition was 10.9% (inactive). With `COC(=O)c1cc(C(=O)CSc2nc(C)cc(C)n2)ccc1O` the inhibition was 31.6% (active). With `COc1ccc(C2CC(=O)Oc3ccc(C(C)(C)C)cc32)cc1` (stereo not drawn) the inhibition was 10.2% (inactive). With `CN1CCN(C(=O)c2ccc(-c3ccc(Br)cc3)o2)CC1` the inhibition was 3.5% (inactive). For `O=C(CN1C(=O)S/C(=C\c2ccccc2Cl)C1=O)NC1C=CS(=O)(=O)C1` (stereo not drawn), the inhibition was 35.4% (active). For `COc1ccc(N2CCN(CCNC(=O)Nc3cc(Cl)ccc3Cl)CC2)cc1`, the inhibition was 5% (inactive). With `CCCCSc1[nH]c(=O)c(C(=O)OCC)cc1C#N` the inhibition was 36.1% (active). In the case of `O=C(Cc1c(F)cccc1Cl)N1CCN(C(=O)c2ccco2)CC1`, the inhibition is reported as -4.08% (inactive). In the case of `CC(Sc1cccc[n+]1[O-])C(=O)Nc1cccc(S(=O)(=O)N2CCOCC2)c1` (stereo not drawn), the inhibition is reported as 0% (inactive). In the case of `O=C(Nc1ccc(Cl)cc1)c1cccc(OC(=S)N2CCOCC2)c1`, the inhibition is reported as -5.96% (inactive). In the case of `COc1cccc(C2/C(=C(/O)c3ccc(F)cc3)C(=O)C(=O)N2CCN(C)C)c1` (stereo not drawn), the inhibition is reported as 10.2% (inactive). With `CC(=O)c1cnc(-c2ccccc2)s1` the inhibition was 10.1% (inactive). For `COCCCN1C(=O)C(=O)/C(=C(/O)c2ccc(S(=O)(=O)N3CCOCC3)cc2)C1c1ccc(F)cc1` (stereo not drawn), the inhibition was 31% (active). With `COc1ccc(/C=C2\SC(=O)N(CCC(=O)NC3CCS(=O)(=O)C3)C2=O)cc1` (stereo not drawn) the inhibition was 41% (active). In the case of `Cc1ccc(N2C(=O)C3C4C=CC(CC4)C3C2=O)cc1Cl` (stereo not drawn), the inhibition is reported as 0% (inactive). With `CCSc1nc2c(c(=O)[nH]1)C(c1cccnc1)C(C(=O)OC(C)C)=C(C)N2` (stereo not drawn) the inhibition was 0.91% (inactive). In the case of `Cc1cc(NC(=O)CN2C(=O)NC(C)(CCc3ccccc3)C2=O)no1` (stereo not drawn), the inhibition is reported as -0.61% (inactive). For `C=CCOc1ccc(/C=N/n2cncn2)cc1OC`, the inhibition was 19.5% (inactive). For `CCN(C(=O)Nc1cccc2ccccc12)c1ccccc1`, the inhibition was 3.9% (inactive).
